This is an account of results in PubChem BioAssay.

A short description of assay [1]: inhibitors of TNFa-induced NFkB p65 translocation, primary screen, imaging, HUVEC, MLSMR starter and 10KST1 sets (AID 438;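 active = inhibition above 20% together with a positive visual image hit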;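 note: compound added about 3h40 before a 20 min TNFalpha stimulation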;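 for inhibition: signal is the nuclear over cytoplasmic p65 intensity ratio per well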). The note with it: HUVEC TNFa-induced p65 nuclear translocation; cell count: measured here: nuclei count (cytotoxicity indicator), at 2.08 µM; inhibition: at 2 µM, stronger effect = higher value, 0% TNFa-plus-vehicle, 100% no-TNFa wells.
Assay [2] is described as follows: inhibitors of mutant huntingtin aggregation, primary screen, imaging, exon1htt(103Q)mCFP cells, high-content imaging (AID 483;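 active = visual image review flags a hit and inhibition of aggregation exceeds 20%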;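 note: compound exposure lasted 3 days before fixation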;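 for nuclei count: percent of the per-plate median nuclei count of sample wells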). As to conditions: exon1htt(103Q)mCFP cell line, aggregate imaging, at 2 µM; inhibition of aggregation: stronger effect = higher value; nuclei count: measured here: cell count, toxicity.
Assay [3] can be described thus: inhibitors of E-selectin induction by TNFa, primary screen, imaging, HUVEC, immunofluorescence, MLSMR starter and 10KST1 sets (AID 487;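 active = visually confirmed hit in the image check and inhibition above 20%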;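 for inhibition: signal is fraction of cell area covered by stained E-selectin grains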;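 for nuclei count: 100% = median nuclei count of all wells on the same plate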). As to conditions: HUVEC TNFalpha-induced E-selectin immunofluorescence imaging, at 2 µM; inhibition: stronger effect = higher value; nuclei count: measured here: cell number, toxicity.
For assay [4], the target named is Voltage-gated potassium channel subunit beta-2 (Rattus norvegicus) (UniProt P62483). In words: KvBeta enzyme negative modulators, primary screen, biochemical, NADPH fluorescence (AID 622;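 active = fluorescence slope higher than the sample average by over 3 SD, cut at about -0.22 in these data, passing the limit was not always enough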;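 note: slope of raw intensity against log time taken from 70 to 1610 s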). The note with it: recombinant KvBeta, 4-cyanobenzaldehyde reduction, at 10 µM, stronger effect = higher value.
Sequence of Voltage-gated potassium channel subunit beta-2 (Rattus norvegicus) (P62483 whole entry, looked up): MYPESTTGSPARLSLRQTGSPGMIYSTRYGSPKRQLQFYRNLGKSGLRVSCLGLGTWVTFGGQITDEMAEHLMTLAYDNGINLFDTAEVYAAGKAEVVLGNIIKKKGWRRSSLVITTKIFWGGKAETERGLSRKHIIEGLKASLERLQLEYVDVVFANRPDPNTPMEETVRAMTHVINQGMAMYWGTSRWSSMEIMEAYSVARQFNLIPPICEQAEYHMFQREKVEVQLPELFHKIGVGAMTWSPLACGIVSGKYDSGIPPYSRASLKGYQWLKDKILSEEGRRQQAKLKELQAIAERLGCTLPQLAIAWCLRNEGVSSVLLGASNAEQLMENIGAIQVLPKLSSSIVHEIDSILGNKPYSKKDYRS
Assay [5] has the same target. In words: KvBeta positive modulators, primary screen, biochemical, NADPH fluorescence (AID 623;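 active = NADPH fluorescence slope more negative than the mean of all samples by about 3 SD, 99.7% confidence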;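 note: fluorescence intensity change per second fitted from 20 to 320 s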). As to conditions: Recombinant KvBeta, NADPH fluorescence decrease slope, 10 min; at 10 µM; stronger effect = lower value.
Assay [6] has as its target Alpha-2C adrenergic receptor (Homo sapiens) (UniProt P18825). In words: modulators of alpha2C/GIRK thallium flux, primary screen, cell-based, HEK293 alpha2C/GIRK1/2 (AID 624;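 active = fluorescence slope after compound addition differing from the mean of all screened samples at 99.7% confidence, in either direction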;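 note: slope of fluorescence ratio to pre-addition baseline per second over 15 to 24 s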). As to conditions: thallium flux BTC fluorescence, at 10 µM, actives lie on both sides.
Assay [7] in a line: inhibitors of Sendai virus-induced IRF3 signaling, primary screen, TLR/RLR signaling modifier project, cell-based, Sendai virus stimulus, luciferase, 10K MLSCN set (AID 602276).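 Note: firefly luciferase from ISG56 promoter only with Renilla not read in this screen; 0% = Sendai virus plus DMSO and 100% = medium plus DMSO without virus.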 The note with it: HEK293 RL24 IRF3 luciferase reporter, at 10 µM, stronger effect = higher value. Background: In a reporter assay the amount or activity of a reporter protein is the signal.
A short description of assay [8]: inhibitors of poly I:C-induced TLR3 signaling, primary screen, cell-based, poly I:C stimulus, luciferase, 10K MLSCN set (AID 602277;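 active = inhibition of the reporter signal at or above 50%; inactive = inhibition below 50%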). As to conditions: HEK293-TLR3 RL24 IRF3 luciferase reporter, at 10 µM, stronger effect = higher value.

Molecules are shown by their SMILES. Activity calls are given as the source filed them.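 Rule for the calls, unless noted: active = inhibition at or above 50% at 10 µM; inactive = inhibition below 50%.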

Sequence of Alpha-2C adrenergic receptor (Homo sapiens) (P18825 whole entry, looked up): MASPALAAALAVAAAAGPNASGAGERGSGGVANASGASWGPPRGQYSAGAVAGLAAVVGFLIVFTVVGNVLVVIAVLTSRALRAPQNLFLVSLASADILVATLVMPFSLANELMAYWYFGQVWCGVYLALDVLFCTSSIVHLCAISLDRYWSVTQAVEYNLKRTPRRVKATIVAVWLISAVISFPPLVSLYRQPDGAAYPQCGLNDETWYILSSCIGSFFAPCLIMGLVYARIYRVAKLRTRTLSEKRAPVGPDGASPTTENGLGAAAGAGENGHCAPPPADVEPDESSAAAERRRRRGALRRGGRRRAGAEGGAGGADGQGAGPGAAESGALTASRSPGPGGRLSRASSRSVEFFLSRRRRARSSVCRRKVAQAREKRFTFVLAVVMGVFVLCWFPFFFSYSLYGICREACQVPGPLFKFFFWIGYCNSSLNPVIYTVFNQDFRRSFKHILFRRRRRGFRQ

One may read the inhibition as the relative decrease from the control value, in per cent. Take `Cn1c(=O)c2c(nc(NCC3CCCO3)n2C)n(C)c1=O` (configuration not stated): the cell count in assay [1] is 314. The inhibition in assay [1] is 0.2% (inactive); in assay [3], -102% (inactive); in assay [7] it was 6.21% (inactive); in assay [8], 6.02% (inactive). The inhibition of aggregation in assay [2] is -10.3% (inactive). The nuclei count in assay [2] came out at 108%; in assay [3] it was 122%. Also, in assay [4], the fluorescence slope was -0.609 (inactive). For the same compound, the NADPH fluorescence slope in assay [5] was -1.6e-05 (inactive). Besides, the slope in assay [6] was 0.00331 (inactive).
Take `Cc1cc(Br)ccc1NC(=O)CCN1C(=O)c2ccncc2C1=O`: the cell count in assay [1] turned out to be 403. Besides, the inhibition is 3.8% (inactive) in assay [1], 39.2% (inactive) in assay [3], -13.8% (inactive) in assay [7] and 13.1% (inactive) in assay [8]. The inhibition of aggregation in assay [2] is -19.7% (inactive). Moreover, the nuclei count in assay [2] came out at 96.6%; in assay [3] it was 89.7%. The fluorescence slope in assay [4] was -0.51 (inactive). The NADPH fluorescence slope in assay [5] is -3.1e-05 (inactive). In assay [6], the slope was 0.00525 (inactive).
With `COc1ccc(S(=O)(=O)N(C)CC(=O)N2CCCCC2)cc1Cl`, in assay [1], the cell count came to 173. Further, the inhibition is -15.7% (inactive) in assay [1], -2.3% (inactive) in assay [3], 13.8% (inactive) in assay [7] and 15% (inactive) in assay [8]. Further, the inhibition of aggregation in assay [2] is 4.2% (inactive). Moreover, the nuclei count in assay [2] is 94.8%; in assay [3], 87%. Also, the fluorescence slope in assay [4] is -0.492 (inactive). In addition, the NADPH fluorescence slope in assay [5] was -2.5e-05 (inactive). Moreover, the slope in assay [6] is 0.00667 (inactive).
Consider `Cc1cc(C)c(OCC(=O)Nc2cccc(O)c2)cc1C`, for which the cell count in assay [1] was 252. Besides, the inhibition in assay [1] is -14.9% (inactive); in assay [3], -20.3% (inactive); in assay [7], 16.6% (inactive); in assay [8] it was 11.6% (inactive). Further, the inhibition of aggregation in assay [2] was 46.4% (active). Moreover, the nuclei count in assay [2] was 40.4%; in assay [3], 102%. Also, the fluorescence slope in assay [4] was -0.44 (inactive). In addition, the NADPH fluorescence slope in assay [5] is -8.2e-06 (inactive). In addition, the slope in assay [6] is 0.0065 (inactive).
Turning to `O=C(Nc1ccon1)c1cc(-c2ccccc2)nc2ccccc12`, the cell count in assay [1] was determined as 364. The inhibition in assay [1] was -8% (inactive); in assay [3], -48.5% (inactive); in assay [7] it was -24.1% (inactive); in assay [8], 99.8% (active). Also, in assay [2], the inhibition of aggregation was 22.5% (inactive). Also, the nuclei count in assay [2] came out at 98.4%; in assay [3] it was 116%. Moreover, the fluorescence slope in assay [4] is -0.286 (inactive). In assay [5], the NADPH fluorescence slope was -6.3e-05 (inactive). In addition, the slope in assay [6] was 0.00497 (inactive).
For `S=C(c1ccc(N2CCOCC2)cc1)N1CCCCC1`, the cell count in assay [1] came to 375. Moreover, the inhibition in assay [1] was -1.3% (inactive); in assay [3] it was -68.1% (inactive); in assay [7] it was -29.8% (inactive); in assay [8], -15.7% (inactive). In assay [2], the inhibition of aggregation was 4.1% (inactive). For the same compound, the nuclei count in assay [2] and in assay [3] was 111% each time. For the same compound, the fluorescence slope in assay [4] was -0.535 (inactive). Moreover, the NADPH fluorescence slope in assay [5] is -2e-05 (inactive). Besides, the slope in assay [6] is 0.00689 (inactive).
On to `O=C(Nc1cccc(Cl)c1)N1CCN(c2ncccn2)CC1`, for which the cell count in assay [1] was determined as 334. The inhibition in assay [1] is 2% (inactive); in assay [3], 19.1% (inactive); in assay [7], -23.1% (inactive); in assay [8], -47% (inactive). For the same compound, the inhibition of aggregation in assay [2] was 21% (inactive). Also, the nuclei count turned out to be 94.1% in assay [2] and 84.8% in assay [3]. Moreover, the fluorescence slope in assay [4] is -0.53 (inactive). Moreover, the NADPH fluorescence slope in assay [5] was 4.6e-05 (inactive). In assay [6], the slope is 0.00446 (inactive).
Take `Cc1cc(C)n2nc(SCC(=O)N(C)c3ccccc3)nc2n1`: the cell count in assay [1] stood at 370. Besides, the inhibition in assay [1] is -5.3% (inactive); in assay [3], -24.2% (inactive); in assay [7] it was 5.25% (inactive); in assay [8], 24.1% (inactive). For the same compound, the inhibition of aggregation in assay [2] is -25.2% (inactive). For the same compound, the nuclei count in assay [2] is 115%; in assay [3], 103%. Moreover, the fluorescence slope in assay [4] was -0.462 (inactive). Further, the NADPH fluorescence slope in assay [5] was -4.2e-05 (inactive). The slope in assay [6] was 0.0068 (inactive).
On to `c1ccc(CSCc2cn3ccsc3n2)cc1`, for which the cell count in assay [1] worked out at 664. The inhibition in assay [1] is 1.2% (inactive); in assay [3], -84.7% (inactive); in assay [7], -50.3% (inactive); in assay [8] it was -132% (inactive). Moreover, the inhibition of aggregation in assay [2] was 5.1% (inactive). The nuclei count was found to be 107% in assay [2] and 131% in assay [3]. For the same compound, the fluorescence slope in assay [4] is -0.583 (inactive). In addition, the NADPH fluorescence slope in assay [5] is -4.2e-05 (inactive). The slope in assay [6] is 0.00621 (inactive).
Regarding `O=S(=O)(c1ccc2c(c1)OCCO2)N1CCC(n2nnc3cc(F)ccc32)CC1`, the cell count in assay [1] was 577. The inhibition in assay [1] is -9.9% (inactive); in assay [3], -24.6% (inactive); in assay [7], 17.3% (inactive); in assay [8], 17.7% (inactive). The inhibition of aggregation in assay [2] is 1.5% (inactive). Moreover, the nuclei count in assay [2] came out at 78%; in assay [3], 103%. In addition, the fluorescence slope in assay [4] was -0.5 (inactive). The NADPH fluorescence slope in assay [5] is -3e-05 (inactive). For the same compound, in assay [6], the slope is 0.00521 (inactive).
Regarding `Cc1ccc(Cn2c(=O)c3ccccc3n3c(CCC(=O)O)nnc23)cc1`, the cell count in assay [1] was 681. The inhibition is -13.4% (inactive) in assay [1], -55.9% (inactive) in assay [3], 0.88% (inactive) in assay [7] and 12.6% (inactive) in assay [8]. Besides, in assay [2], the inhibition of aggregation is -2.1% (inactive). Further, the results for the nuclei count in assay [2] and in assay [3] were 90% and 116%, respectively. The fluorescence slope in assay [4] is -0.554 (inactive). Moreover, in assay [5], the NADPH fluorescence slope was 1.7e-05 (inactive). Also, the slope in assay [6] is 0.00669 (inactive).
`COc1ccc2cc(CN(Cc3ccco3)C(c3nnnn3C3CCCCC3)C(C)C)c(=O)[nH]c2c1` (configuration not stated): in assay [1], the cell count is 325. Also, the inhibition in assay [1] is 1.6% (inactive); in assay [3], -147% (inactive); in assay [7] it was 11.1% (inactive); in assay [8], -3.61% (inactive). Also, the inhibition of aggregation in assay [2] is 2.5% (inactive). The nuclei count in assay [2] is 119%; in assay [3] it was 125%. Also, the fluorescence slope in assay [4] is -0.451 (inactive). For the same compound, the NADPH fluorescence slope in assay [5] was 5.5e-07 (inactive). For the same compound, the slope in assay [6] was 0.00859 (inactive).
